Pf growth 96h: inhibits malaria parasite growth, 96 h; P. falciparum luciferase reporter growth, 96 h; Potency, µM (highest dose often 28.7 µM), actives largely listed as inhibitors; AID 504834; hit rate 6.9% among 320,000
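Two parasite generations (96 h, 37 C, 5% CO2) of compound exposure in infected erythrocytes (0.05% parasitemia, 2% hematocrit). Luciferase-reporter P. falciparum; decreased luminescence indicates inhibited growth, aimed at apicoplast-acting delayed death.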
SARS PLpro yeast: inhibitors of SARS-CoV papain-like protease in yeast | S. cerevisiae expressing SARS-CoV PLpro, growth rescue | Potency, µM (titrated, usually from 32.9 µM), actives largely listed as activators | hit rate 0.19% among 330,000; calls by dose curve; note: nearly all actives have a fitted effect of over 55% in size
Sm TGR inh: S. mansoni TGR enzyme inhibition | AID 485364 | Potency, µM (titrated, usually from 114 µM), hits mostly inhibitors | purified TGR, DTNB reduction, TNB absorbance 405 nm | hit rate 3% among 360,000; note: nearly all actives have a fitted effect of over 60% in size
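Kinetic colorimetric format: TGR-catalysed, NADPH-driven DTNB reduction monitored via TNB absorbance. Enzyme dispensed at 20 nM; compound exposure 15 min at room temperature before reaction start.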
Pf growth 48h: inhibits P. falciparum growth in the first generation, 48 h; hit rate 5.9% among 310,000; Potency, µM (top dose mostly 28.7 µM), hits mostly inhibitors; P. falciparum luciferase growth in erythrocytes, 48 h
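Cell-based growth assay: transgenic P. falciparum expressing firefly luciferase, cultured in red cells within RPMI 1640 containing 0.5% w/v Albumax, 24 mM bicarbonate and gentamycin. A drop in luciferase activity indicates inhibition.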
Of the large screens only hits and unclear results are named; the others gave an inactive call. This is a sample that favours compounds with a hit; in the whole collection about 12% have one here. Unless noted, calls come from the whole dose curve; as a rule, active = well fitted curve in the direction sought with a large enough effect; inconclusive = small, poorly fitted or top-dose-only effect, or another doubt; inactive = no such curve, though single readings can be large; an effect the other way counts as inactive or inconclusive.

COc1ccc(N2C(N)=NC(N)=NC23CCCC3)cc1	Pf growth 48h 0.93µM
COc1ccc(CC(=O)Nc2nc(C)cs2)cc1OC	Pf growth 96h 11.7µM
CCCS(=O)(=O)c1nc(S(=O)(=O)c2ccc(C)cc2)c(NCC(C)C)s1	none (no result: Pf growth 96h, SARS PLpro yeast, Pf growth 48h)
Cc1ccc(N2CCN(C(=O)c3noc4c3COc3ccc(C)cc3-4)CC2)c(C)c1	none (no result: Pf growth 96h, SARS PLpro yeast, Pf growth 48h)
Cc1cc(Cl)c(OCCOCCN2CCC(C)CC2)c(Br)c1	Pf growth 96h 12µM, Pf growth 48h inconclusive
COc1ccc(-c2noc(Cc3ccccc3OC)n2)cc1	Pf growth 96h 13.1µM
Cc1ccc(/C=C2/NC(=O)N(Cc3ccccc3)C2=O)s1	Pf growth 96h inconclusive, Sm TGR inh inconclusive, Pf growth 48h 10µM
Cc1cccn2c(=O)c3cc(C(=O)NC(C)C)n(C)c3nc12	none (no result: Pf growth 96h, SARS PLpro yeast, Pf growth 48h)
O=C(CSc1ncn(-c2ccccc2)n1)N1CCc2ccccc21	Pf growth 96h 10.4µM
COc1ccc(C(C)(C)C)cc1NC(=O)CCCN1C(=O)NC(C)(C)C1=O	none
Cc1cccc(NC(=O)C2Cc3ccccc3O/C2=N\O)c1 (configuration not stated)	none
Cc1cc(NC(=O)CCC(=O)N(CC(=O)NC2CCCC2)Cc2ccco2)no1	none (no result: Pf growth 96h)
CCOC(=O)Nc1ccc2c(c1)N(C(=O)CCN(C)C)c1ccccc1S2	none
CCN(CC)C(=O)c1cccc(NC(=O)CC23CC4CC(CC(C4)C2)C3)c1	Pf growth 96h inconclusive, Pf growth 48h inconclusive
Cc1ccc2c(CN3C(=O)NC(C)(c4ccc5c(c4)OCO5)C3=O)cc(=O)oc2c1 (configuration not stated)	Pf growth 96h inconclusive, Pf growth 48h 4.1µM
CNS(=O)(=O)c1cn(CC(=O)Nc2cccc(C(F)(F)F)c2)cc1S(=O)(=O)NC	none (no result: Pf growth 96h, SARS PLpro yeast, Pf growth 48h)
COc1cccc(C(c2sc3nc(-c4ccco4)nn3c2O)N2CCN(c3ccccc3F)CC2)c1 (configuration not stated)	none (no result: Pf growth 96h, SARS PLpro yeast, Pf growth 48h)
CCC(CC)C(=O)Nc1nnc(SCc2cc(=O)n3cccc(C)c3n2)s1	none (no result: Pf growth 96h, SARS PLpro yeast, Pf growth 48h)
Cc1ccc(S(=O)(=O)c2nc(-c3ccccc3)oc2SCC(=O)NCC2CCCO2)cc1 (configuration not stated)	Pf growth 96h 12µM, Pf growth 48h 10µM
Cn1c(SCC(=O)N2CCCCCC2)nc2c(c1=O)SCC2	Pf growth 96h 4.7µM
O=[N+]([O-])c1ccc(Sc2nnnn2-c2ccccc2)nc1	Pf growth 96h inconclusive, Sm TGR inh 14µM, Pf growth 48h inconclusive
Cc1cc(=O)oc(C)c1C(=O)NCCC(C)C	Pf growth 96h 4.1µM
Cc1ccc(NC(=O)CCc2ccc(C)o2)cc1	none
COc1ccc(C2=NN(C(=O)c3ccncc3)C(c3ccccc3O)C2)cc1 (configuration not stated)	Pf growth 96h inconclusive, Pf growth 48h inconclusive (no result: SARS PLpro yeast)
COc1ccc2ccc3c(c2c1)N=C[C@]1(O3)N(C)c2ccccc2C1(C)C	Pf growth 96h 6.57µM, Sm TGR inh 28.2µM, Pf growth 48h inconclusive
CN1CCN(C(=O)c2cccc(-c3cc(O)c4ncccc4c3)c2)CC1	Pf growth 96h 10.4µM, Pf growth 48h 10.4µM
C/C=C/C=C\C(=O)Nc1cccc(C2=NOC3(C2)C[C@H](C(N)=O)N(C(=O)CC#N)C3)c1 (some centres not stated)	Sm TGR inh 2µM
CN(C)CCN(Cc1cccs1)S(=O)(=O)c1csc(C(N)=O)c1	Pf growth 96h inconclusive
CCN1C(=O)C(Cc2nc3ccccc3c(=O)n2-c2cccc(C)c2)c2ccccc21 (configuration not stated)	none (no result: Pf growth 96h, SARS PLpro yeast, Pf growth 48h)
Cc1ccc(CCNC(=O)C2CCN(C(=O)N(C)C)CC2)cc1	Pf growth 96h 1.31µM (no result: Pf growth 48h)
O=C1NC(=O)C(CCc2ccncc2)(CCc2ccncc2)C(=O)N1CCc1ccc(F)cc1	Pf growth 96h inconclusive
COc1cccc(CN2CCN(Cc3ccc(O)c(OC)c3)CC2CCO)c1 (configuration not stated)	Sm TGR inh 35µM
O=C(c1ccc(Cl)cc1)C1CCN(C(=O)c2ccc(F)cc2)CC1	Pf growth 96h 13.1µM
O=C(O)c1cccc(NC(=O)c2ccc(N3C(=O)c4ccc(C(=O)Nc5cccc(C(=O)O)c5)cc4C3=O)cc2)c1	none
C/C=C/c1ccc(OCC(=O)OCc2csc(CC(=O)Nc3ccccc3C)n2)c(OC)c1	none
O=C(O)C(Cc1ccc(F)cc1)c1ccccc1 (configuration not stated)	Pf growth 96h 3.29µM, Sm TGR inh inconclusive
Cc1cc(C)cc(NC(=O)C(=O)NCC2CCCN2S(=O)(=O)c2cccs2)c1 (configuration not stated)	Pf growth 96h inconclusive, Pf growth 48h inconclusive
Cc1ccc(N(C(=O)Cn2nnc(-c3cccs3)n2)C(C(=O)NC2CCCC2)c2ccncc2)cc1 (configuration not stated)	Pf growth 48h inconclusive
COc1ccc(NC(=O)CCC(=O)OCC(=O)c2ccc(Oc3ccc([N+](=O)[O-])cc3)cc2)cc1	Pf growth 96h 9.3µM
O=C(Nc1ccc2oc(-c3ccccc3)nc2c1)c1cc(-n2cnnc2)ccc1Cl	none
C#CCSc1nncn1C(=O)/C=C/c1ccccc1	Sm TGR inh 70.8µM
CSc1ncccc1C(=O)N1CCCC(Nc2ccc(C)c(C)c2)C1 (configuration not stated)	none
CCc1ccc(NC(=O)C(C)OC(=O)c2c(C)nn(Cc3ccccc3)c2Cl)cc1 (configuration not stated)	Pf growth 96h inconclusive
Cc1c(/C=N/NC(=O)c2ccccc2O)c2ccccn2c1C(=O)c1ccc(F)cc1	Pf growth 96h inconclusive, Pf growth 48h 8.28µM
CCC(=O)N1c2ccc(S(=O)(=O)NC3CCCCC3)cc2CC1C (configuration not stated)	Pf growth 96h 10µM
c1ccc2c(c1)ncn2CCCOc1ccc2c(c1)CCC2	Pf growth 96h 13µM (no result: Pf growth 48h)
O=C(Nc1ccccc1-c1ccccc1)c1ccco1	Pf growth 96h 1.3µM
O=C(CC(=O)NCc1ccccc1)NCc1ccccc1	none
COc1nc(Oc2ccc(C(=O)OCC(N)=O)cc2)nc(N(C)C)n1	none
CCOC(=O)[C@@H]1[C@H]2COc3cc(OC)ccc3[C@H]2N2C(=O)N(c3cccc(Cl)c3)C(=O)[C@@]12C	Pf growth 96h inconclusive, Pf growth 48h 10.4µM
CCCN(CCC)C(=O)CSc1nc2sc3c(c2c(=O)n1-c1ccccc1)CCN(C(C)=O)C3	none (no result: Pf growth 96h, SARS PLpro yeast, Pf growth 48h)
Cc1c(NC(=O)c2ccc(S(=O)(=O)Nc3ccccc3F)cc2)c(=O)n(-c2ccccc2)n1C	none (no result: Pf growth 96h, Sm TGR inh, Pf growth 48h)
Cc1cc(/C=C2\NC(=O)N(Cc3ccc(Cl)cc3)C2=O)c(C)n1C	Pf growth 96h inconclusive, Sm TGR inh inconclusive, Pf growth 48h 9.3µM
CC1CCN(C(=O)c2cc(S(=O)(=O)N3CCOCC3)ccc2N2CCCC2)CC1	Pf growth 48h inconclusive
CCOC(=O)c1c(C)oc2c1c(C(c1cccnc1)N1CCCCC1)c(O)c1ccccc12 (configuration not stated)	Sm TGR inh 0.708µM, Pf growth 48h inconclusive (no result: Pf growth 96h)
O=C(OCc1nnc(-c2ccccc2)o1)c1ccc(CO)cc1	none
Cc1ccc(C(=O)O)cc1N1CCCC1=O	Pf growth 96h inconclusive
CCNc1nc(NCC)nc(N/N=C/c2ccc(N(C)C)cc2)n1	Pf growth 96h inconclusive, Pf growth 48h 13µM
CCOCc1nnc(NC(=O)C2CC(=O)N(C3CCCC3)C2)s1 (configuration not stated)	Pf growth 96h inconclusive
CCOc1ccc(C(=O)Nc2ccc3oc(-c4ccc(C)cc4C)nc3c2)cc1Br	none (no result: Pf growth 96h, SARS PLpro yeast, Pf growth 48h)

Screening results from PubChem.
